The list shows a part of the results. Inconclusive results are not listed. The source made the active and inactive calls. The call rests on the fitted dose curve; in most records, active means well fitted inhibition curve with a large enough effect; inconclusive means small, poorly fitted or top-dose-only effect; inactive means flat fitted curve, though single readings scatter.
System: Trypanosoma brucei pyruvate kinase (TbPYK)
Experiment: qHTS of Trypanosoma Brucei Inhibitors: Orthogonal Assay for Cherry-picked Compounds; further: nearly all actives have a fitted effect of over 75% in size
Settings: recombinant TbPYK, ADP-Glo luminescence, 60 min; series mostly up to 76.9 µM
Excerpt: Members of the Trypanosomatidae family of parasitic protozoans cause a spectrum of diseases throughout the tropical and subtropical world. Sleeping sickness, caused by two subspecies of Trypanosoma brucei, is endemic to areas of sub-Saharan Africa, while Chagas' disease, a manifestation of Trypanosoma cruzi infection, is prevalent throughout Central and South America. In addition, many species of Leishmania are responsible for a range of cutaneous and visceral diseases, causing ulcers, destructive lesions and kalaazar, a lethal infection of the viscera. These diseases cause severe public health and economic burdens on populations that are often already caught in a tragic cycle of poverty, poor nutrition and disease. Collectively, parasites of the trypanosomatid family infect 30 million people worldwide (~500 million live in endemic areas), and account for ~130K deaths annually. Existing treatments have developed little in the past 50 years, and suffer from toxicity, poor efficacy and resistance; the goal of this project is to develop lead drugs that will be suitable for entry into pre-clinical trials. […] Glycolysis in axenically cultured T. cruzi, representing the intracellular pathogenic stage, is also essential for these parasites. {Engel, 1987} This project aims to discover and optimize selective inhibitors of the glycolytic enzyme pyruvate kinase (PYK) from Trypanosoma brucei, the parasite that causes sleeping sickness. […] Trypanosomatid PYKs show significant differences from their human counterparts including only 47-50% sequence identity and different allosteric and activation properties.{Callens, 1992} To this end, a qHTS was done against the MLSMR to discover inhibitors. To confirm activity of the cherrypicked compounds, an orthogonal assay was developed. While the primary qHTS provides a luminescence-based detection of TbPyK by measuring ATP production, the orthogonal assay will measure the amount of ADP substrate remaining. Decrease in activity signal indicative of inhibition of T. brucei proliferation is the desired outcome for this assay. NIH Molecular Libraries Probe Production Network [MLPCN] NIH Chemical Genomics Center [NCGC] Grant: MH095452 PI Name: Malcolm Walkinshaw, University of Edinburgh
Briefly, 2 uL of substrate/TbPYK buffer (all columns but column 4) are dispensed into Greiner white solid-bottom 1536-well assay plates. Column 4 gets just buffer without enzyme. Compounds are then transferred via Kalypsys pin tool equipped with 1536-pin array (10 nL slotted pins, V&P Scientific, San Diego, CA). Following addition of compound, 1 uL of ADP (130 uM final concentration, columns 1-48) is added to initiate the reaction. The plates are then incubated at room temperature for 60 minutes. ADP-Glo (Promega) reagent I is added (2.5 uL) and plates incubated for 10 minutes. ADP-Glo reagent II is then added (5 uL), followed by a 10 minute room temperature incubation, before being transferred to a ViewLux high-throughput CCD imager (PerkinElmer), wherein single end-point measurements of luminescence are acquired using a clear filter. All reagents are diluted in an assay buffer consisting of 50 mM TEA (pH 7.2), 100 mM KCl, 10 mM MgCl2, 0.05% BSA and 0.01% Tween-20.
Potency means the concentration at half of the fitted maximal effect.

SMILES | Potency
COc1cc(C2CC(=O)N3CN(Cc4ccccc4)CSC3=C2C#N)ccc1OCc1ccccc1 (stereo unspecified) | 0.447 µM (active)
Oc1c(CN2CCOCC2)ccc(CN2CCOCC2)c1O | 7.08 µM (active)
Cc1c(C)c(C)c(S(=O)(=O)N2CCC3(CC2)OCCO3)c(C)c1C | inactive
c1ccc(-c2nnc3n2NC(c2ccc4c(c2)OCO4)S3)cc1 (stereo unspecified) | 0.141 µM (active)
CC(=O)N1CC[n+]2c(-c3ccc([N+](=O)[O-])cc3)csc21 | 1.78 µM (active)
Cc1cc(C#N)c(SCC(N)=O)nc1-c1ccc(F)cc1 | 5.01 µM (active)
COc1cccc(C(=O)c2cc3ccc(O)cc3oc2=O)c1 | inactive
CN(c1ccccc1)S(=O)(=O)c1cccc(NC(=O)Cc2ccc(Cl)cc2)c1 | 12.6 µM (active)
O=C(COC(=O)c1ccccc1)c1ccc2c(c1)OCCO2 | inactive
COc1ccc(Cc2nnc(NS(=O)(=O)Cc3ccccc3)s2)cc1 | inactive
N#Cc1c(N2CCCCC2)nc(N)c2c(N)nc(SCC(=O)O)cc12 | 35.5 µM (active)
C=CCn1c(=S)[nH]c2scc(-c3ccco3)c2c1=O | 17.8 µM (active)
Cc1ccc(NC(=O)c2cc(-c3ccc(C)o3)nc3ccccc23)nc1 | 35.5 µM (active)
CSc1c(SCc2ccccc2)cnn(Cc2ccccc2)c1=O | 14.1 µM (active)
NC(=O)c1c(Nc2nc3c(F)cccc3s2)sc2c1CCCC2 | 8.91 µM (active)
Cc1ccc(/C=C/C(=O)Nc2ccc([N+](=O)[O-])c(NC(=O)/C=C/c3ccc(C)o3)c2)o1 | 20 µM (active)

SMILES | Potency
COc1cccc(C(=O)Nc2ccc(N3CCCC3)cc2)c1 | inactive
Cc1cccc(-n2c(N)c(C(=O)N3CCN(C)CC3)sc2=S)c1 | 5.01 µM (active)
O=c1[nH]c2ccccc2n2c(-c3ccccc3)nnc12 | 0.1 µM (active)
O=C1C=CC(=O)N1c1ccc(N2CCCCC2)cc1 | 3.55 µM (active)
Cc1cc(C2=NNC(=Nc3ccc(S(=O)(=O)N4CCOCC4)cc3)SC2)c(C)n1CC1CCCO1 (stereo unspecified) | 15.8 µM (active)
COC(=O)/C=C\C(=O)Nc1cccc([N+](=O)[O-])c1 | 17.8 µM (active)
Cc1nc2ccc(S(=O)(=O)NCC(=O)O)cc2s1 | 11.2 µM (active)
O=C(CN1CCN(c2ccc(O)cc2)CC1)Nc1cc(S(=O)(=O)N2CCOCC2)ccc1Cl | 12.6 µM (active)
O=C(CCCCCn1c(=S)[nH]c2ccsc2c1=O)NC1CCCCC1 | 14.1 µM (active)
O=C(CSc1ccc(-c2ccco2)nn1)Nc1cccc(F)c1 | 31.6 µM (active)
O=C(CSc1nnc(-c2ccco2)n1CC1CCCO1)c1ccccc1 (stereo unspecified) | 35.5 µM (active)
Cc1ccc(C)c2c1cc(C)c1nnc(SCC(=O)Nc3cccc(C(=O)O)c3)n12 | 1 µM (active)
Cc1nonc1C(=O)N/N=C/c1ccc(O)cc1 | inactive
COCCNC(=O)Nc1ccc2nc(-c3ccco3)c(-c3ccco3)nc2c1 | 8.91 µM (active)
O=C(Nc1ccc(S(=O)(=O)N2CCOCC2)cc1)c1ccc2ncsc2c1 | 15.8 µM (active)
